Results on 14 compounds are retold here after PubChem BioAssay (NCI).

Molecules are shown by their SMILES. “And” between values parts separate entries of the source, which are not always exact repeats. Equal values may be shown once. This is part of a sample that, as a whole, favours compounds with a hit. Of some 83,000 tested, about 20% had one in any assay.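 Growth was measured after 48 h exposure to one concentration of compound in 96-well plates. Values under 10 count as active.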 Unmarked numbers belong to inactive results. The source made the active and inactive calls.

The assay deals with MDA-MB-468 breast. The assay is described as follows: NCI-60 one-dose screen, 48 h (100 = growth as untreated, 0 = no growth, -100 = all killed). As to conditions: 10 µM unless noted.

Turning to `CCOC(=O)NC(N)=O`, the growth was 105% and 98.7%.

On to `COc1ccc(-c2cc(-c3cccc(Cl)c3)c(C#N)c(=O)[nH]2)c(OC)c1`, for which the growth was 113%.

Turning to `CCCCC(O)(c1ccc(Cl)cc1)C(CN1CCOCC1)c1ccc(Cl)cc1` (centres undefined), the growth was 24.7%.

In the case of `O=C1Nc2ccc3c(c2/C1=C\c1cc2c(cc1Br)OCO2)OCO3`, the growth was -11.9% (active).

Turning to `O=C1CS/C(=N\Nc2cc(=O)[nH]c3ccccc23)N1c1ccccc1`, the growth was 96.9%.

Turning to `c1cncc(-c2cn3nc(-c4c[nH]c5ccccc45)sc3n2)c1`, the growth is -9.26% (active).

Take `Cc1ccccc1NC(=O)N/C(N)=N/c1nc2ccccc2s1`: the growth is 1.56% (active).

Turning to `CC(=O)O[C@H]1CC[C@]2(C)[C@H]3CC=C4[C@@H]5CC(C)(C)CC[C@]5(C(=O)N5CCN(CCC#N)CC5)CC[C@@]4(C)[C@]3(C)CC[C@H]2C1(C)C`, the growth is 32.2%.

As to `CCCCn1c(-c2ccc(C(=O)O/N=C(\N)c3ccc4ccccc4c3)cc2)nc(-c2ccccc2)c1-c1ccccc1`, the growth is 79.9%.

Turning to `Cc1ccc(C(=O)CSc2nnc(-c3ccc(-c4ccc(Cl)cc4)nc3C)o2)cc1`, the growth is 94.9%.

`c1ccc(-c2cccc(-c3ccccn3)n2)nc1`: the growth is -15.6% (active).

For `O=C(Nc1nc2ccccc2s1)c1ccc(F)cc1`, the growth is 94.1%.

Consider `COc1ccc(CNc2ccc3nc(NC(=O)CN4CCCCCC4)sc3c2)cc1`, for which the growth was 46.8%.

In the case of `Cc1[nH]nc2ccc(-c3nc4cnc(N5CCN(C)CC5)cn4c3Nc3ccc(F)cc3Br)cc12`, the growth is 56.2%.
